Reference: PubChem BioAssay (NCI)
Values joined by “and” are separate entries in the source; they are usually repeats but may differ in a detail not shown here. Equal values may be shown once. The panel holds about 83,000 compounds, 20% with a hit somewhere; the sample as a whole holds those more often.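 Negative percent growth values reflect cell death: -40 means 40% of the cells present at the start died, and -100 means all died.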

Tests used:
Assay in all cases: NCI-60 one-dose screen, 48 h (100 = growth as untreated, 0 = no growth, -100 = all killed); active = growth percent below 10; inactive = the rest
SR leukemia = test system: SR leukemia
OVCAR-8 ovarian = test system: OVCAR-8 ovarian
OVCAR-5 ovarian = test system: OVCAR-5 ovarian
OVCAR-4 ovarian = test system: OVCAR-4 ovarian
IGROV1 ovarian = test system: IGROV1 ovarian
OVCAR-3 ovarian = test system: OVCAR-3 ovarian
HS 578T breast = test system: HS 578T breast
NCI/ADR-RES ovarian = test system: NCI/ADR-RES ovarian
RPMI-8226 leukemia = test system: RPMI-8226 leukemia
SK-OV-3 ovarian = test system: SK-OV-3 ovarian

Measured: growth

S=c1nc[nH]c2nc[nH]c12
inactive: SR leukemia; 10 µM 18.1% | SR leukemia; 50 µM 26.6% | OVCAR-8 ovarian; 10 µM 26.6% | OVCAR-8 ovarian; 50 µM 24% | OVCAR-5 ovarian; 10 µM 44.7% | OVCAR-5 ovarian; 50 µM 31.3% | OVCAR-4 ovarian; 10 µM 50.2% | OVCAR-4 ovarian; 50 µM 30.9% | IGROV1 ovarian; 10 µM 70.5% | IGROV1 ovarian; 50 µM 32.3% | OVCAR-3 ovarian; 10 µM 29.6% | OVCAR-3 ovarian; 50 µM 23.3% | HS 578T breast; 10 µM 54.6% | HS 578T breast; 50 µM 43.7% | NCI/ADR-RES ovarian; 10 µM 22.8% | NCI/ADR-RES ovarian; 50 µM 24.9%

O=c1ccn2c(n1)OC1CC2OC1COC(c1ccccc1)(c1ccccc1)c1ccccc1 (configuration not stated)
inactive: RPMI-8226 leukemia; 10 µM 106% | RPMI-8226 leukemia; 100 µM 58.2% | OVCAR-8 ovarian; 10 µM 98.7% | OVCAR-8 ovarian; 100 µM 84.6% | OVCAR-5 ovarian; 10 µM 102% | OVCAR-5 ovarian; 100 µM 101% | OVCAR-4 ovarian; 10 µM 110% | OVCAR-4 ovarian; 100 µM 84.7% | SK-OV-3 ovarian; 10 µM 101% | SK-OV-3 ovarian; 100 µM 70.9% | IGROV1 ovarian; 10 µM 115% | IGROV1 ovarian; 100 µM 85.4% | OVCAR-3 ovarian; 10 µM 126% | OVCAR-3 ovarian; 100 µM 102% | HS 578T breast; 10 µM 121% | HS 578T breast; 100 µM 95.1% | NCI/ADR-RES ovarian; 10 µM 112% | NCI/ADR-RES ovarian; 100 µM 103%

CCCCOC1NC(=O)NC(=O)C1(F)C(=O)OCC (configuration not stated)
inactive: SR leukemia; 10 µM unless noted 37.9% | RPMI-8226 leukemia; 10 µM unless noted 71.8% and 53.1% | OVCAR-8 ovarian; 10 µM unless noted 89.6% and 66.6% | OVCAR-5 ovarian; 10 µM unless noted 96.5% and 91.9% | OVCAR-4 ovarian; 10 µM unless noted 98.9% and 75.8% | SK-OV-3 ovarian; 10 µM unless noted 91.7% and 81.6% | IGROV1 ovarian; 10 µM unless noted 103% and 87.6% | OVCAR-3 ovarian; 10 µM unless noted 77.3% and 65.7% | HS 578T breast; 10 µM unless noted 101% and 115% | NCI/ADR-RES ovarian; 10 µM unless noted 93.7% and 77.1%

CC(C)=NOC(C)C(=O)O (configuration not stated)
inactive: SR leukemia; 10 µM unless noted 92% | RPMI-8226 leukemia; 10 µM unless noted 111% | OVCAR-8 ovarian; 10 µM unless noted 90.2% | OVCAR-5 ovarian; 10 µM unless noted 101% | OVCAR-4 ovarian; 10 µM unless noted 108% | SK-OV-3 ovarian; 10 µM unless noted 115% | IGROV1 ovarian; 10 µM unless noted 135% | OVCAR-3 ovarian; 10 µM unless noted 114% | HS 578T breast; 10 µM unless noted 108% | NCI/ADR-RES ovarian; 10 µM unless noted 99.6%

COc1ccc(CCn2cnn3c(=O)c4ccccc4nc3c2=O)cc1OC
inactive: SR leukemia; 10 µM unless noted 99.4% and 90.8% | RPMI-8226 leukemia; 10 µM unless noted 95.7% and 92.2% | OVCAR-8 ovarian; 10 µM unless noted 104% and 110% | OVCAR-5 ovarian; 10 µM unless noted 99.8% and 121% | OVCAR-4 ovarian; 10 µM unless noted 97.3% and 112% | SK-OV-3 ovarian; 10 µM unless noted 112% and 108% | IGROV1 ovarian; 10 µM unless noted 115% | OVCAR-3 ovarian; 10 µM unless noted 103% and 115% | HS 578T breast; 10 µM unless noted 98.3% and 115% | NCI/ADR-RES ovarian; 10 µM unless noted 101% and 107%

O=COCCCc1ccccc1
inactive: SR leukemia; 10 µM unless noted 117% | RPMI-8226 leukemia; 10 µM unless noted 102% | OVCAR-8 ovarian; 10 µM unless noted 99.2% | OVCAR-5 ovarian; 10 µM unless noted 105% | OVCAR-4 ovarian; 10 µM unless noted 120% | SK-OV-3 ovarian; 10 µM unless noted 98.1% | IGROV1 ovarian; 10 µM unless noted 104% | OVCAR-3 ovarian; 10 µM unless noted 109% | NCI/ADR-RES ovarian; 10 µM unless noted 108%

Cc1c(O)nc(N)[nH]c1=O
inactive: SR leukemia; 10 µM unless noted 125% | RPMI-8226 leukemia; 10 µM unless noted 100% | OVCAR-8 ovarian; 10 µM unless noted 101% | OVCAR-5 ovarian; 10 µM unless noted 106% | OVCAR-4 ovarian; 10 µM unless noted 118% | SK-OV-3 ovarian; 10 µM unless noted 112% | IGROV1 ovarian; 10 µM unless noted 118% | OVCAR-3 ovarian; 10 µM unless noted 121% | HS 578T breast; 10 µM unless noted 101% | NCI/ADR-RES ovarian; 10 µM unless noted 102%

N#Cc1c(N)nc2c(c(-c3ccc(Cl)cc3)nn2-c2ccccc2)c1C#N
inactive: SR leukemia; 10 µM unless noted 104% [100 µM] | RPMI-8226 leukemia; 10 µM unless noted 108% [100 µM] | OVCAR-8 ovarian; 10 µM unless noted 99.8% [100 µM] | OVCAR-5 ovarian; 10 µM unless noted 123% [100 µM] | OVCAR-4 ovarian; 10 µM unless noted 111% [100 µM] | SK-OV-3 ovarian; 10 µM unless noted 94.8% [100 µM] | IGROV1 ovarian; 10 µM unless noted 99.2% [100 µM] | OVCAR-3 ovarian; 10 µM unless noted 122% [100 µM] | NCI/ADR-RES ovarian; 10 µM unless noted 101% [100 µM]

Cc1cccc(Cl)c1N
inactive: SR leukemia; 10 µM unless noted 98.9% | RPMI-8226 leukemia; 10 µM unless noted 120% | OVCAR-8 ovarian; 10 µM unless noted 96.1% | OVCAR-5 ovarian; 10 µM unless noted 110% | OVCAR-4 ovarian; 10 µM unless noted 117% | SK-OV-3 ovarian; 10 µM unless noted 113% | IGROV1 ovarian; 10 µM unless noted 153% | OVCAR-3 ovarian; 10 µM unless noted 117% | HS 578T breast; 10 µM unless noted 87.6% | NCI/ADR-RES ovarian; 10 µM unless noted 101%

CC(C)(C)C1CCC(=NO)CC1 (configuration not stated)
inactive: SR leukemia; 10 µM unless noted 116% | RPMI-8226 leukemia; 10 µM unless noted 92.5% | OVCAR-8 ovarian; 10 µM unless noted 91.9% | OVCAR-5 ovarian; 10 µM unless noted 90.3% | OVCAR-4 ovarian; 10 µM unless noted 97.3% | SK-OV-3 ovarian; 10 µM unless noted 101% | IGROV1 ovarian; 10 µM unless noted 99.5% | OVCAR-3 ovarian; 10 µM unless noted 104% | HS 578T breast; 10 µM unless noted 102% | NCI/ADR-RES ovarian; 10 µM unless noted 103%

COc1cc(NCCCCCCCNC(C)C)c2nccc(C)c2c1
inactive: SR leukemia; 10 µM unless noted 80.1% and 36.1% | RPMI-8226 leukemia; 10 µM unless noted 81.1% and 92.7% | OVCAR-8 ovarian; 10 µM unless noted 86.4% and 89.7% | OVCAR-5 ovarian; 10 µM unless noted 88.3% and 96.9% | OVCAR-4 ovarian; 10 µM unless noted 15.8% | SK-OV-3 ovarian; 10 µM unless noted 93.8% and 72.9% | IGROV1 ovarian; 10 µM unless noted 82.3% and 85.9% | OVCAR-3 ovarian; 10 µM unless noted 22.8% and 26.4% | HS 578T breast; 10 µM unless noted 95% and 68.8% | NCI/ADR-RES ovarian; 10 µM unless noted 88.1% and 84.6%
